In assay [1] the target is T1, Aspartate--tRNA(Asp/Asn) ligase (Mycobacterium tuberculosis (strain ATCC 25618 / H37Rv)) (UniProt P9WFW3). Note: in the data most compounds retested in dose-response had high values.
T1 sequence (whole entry): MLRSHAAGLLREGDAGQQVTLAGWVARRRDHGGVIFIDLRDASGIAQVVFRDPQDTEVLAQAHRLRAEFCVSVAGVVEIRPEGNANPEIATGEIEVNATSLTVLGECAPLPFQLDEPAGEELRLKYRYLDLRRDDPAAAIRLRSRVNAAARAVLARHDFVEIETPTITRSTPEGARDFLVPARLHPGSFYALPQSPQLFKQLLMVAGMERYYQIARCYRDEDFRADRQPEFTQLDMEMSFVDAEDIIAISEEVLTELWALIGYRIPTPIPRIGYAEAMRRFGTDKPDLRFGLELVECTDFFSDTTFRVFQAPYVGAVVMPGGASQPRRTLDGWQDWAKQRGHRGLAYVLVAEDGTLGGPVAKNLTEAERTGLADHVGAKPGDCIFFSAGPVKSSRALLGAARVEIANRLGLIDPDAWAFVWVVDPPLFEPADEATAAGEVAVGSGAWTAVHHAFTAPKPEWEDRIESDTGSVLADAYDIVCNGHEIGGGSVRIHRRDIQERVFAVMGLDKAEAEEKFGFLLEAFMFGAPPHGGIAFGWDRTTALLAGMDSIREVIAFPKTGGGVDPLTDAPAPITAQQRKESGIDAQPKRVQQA
In words: Assay for Asp RNA synthetase-1 from Mycobacterium tuberculosis. The class given is functional. To be noted: 30 µM. Also on record: scale not given: direction of the effect not stated beside the values.

Assay [2] addresses Shiga toxin 2 (Escherichia coli O157:H7) (UniProt P09385+P09386). In words: E. coli 0.157:H7 Shiga Toxin SOP - stx2 screening assay. The class given is functional. Set-up: scale not given: direction of the effect not stated beside the values. To be noted: 30 µM.

Each structure is given as a SMILES string.

`CC(NC(=O)C1=NN(C)C(=O)CC1)c1ccc(F)cc1F` (configuration not stated): the results for the Percent Effect in assay [1] and in assay [2] were -4.46% and -6.55%, respectively.
For `CS(=O)(=O)c1ccc(NC(=O)NCc2ccc3c(c2)CCC3)cn1` the same measures were 1.92% and -9.09%.
For `Cc1nn(C)c(C)c1C(C)NC(=O)Nc1cccnc1N1CCCC1` (configuration not stated) the same measures were -3.63% and 10.7%.
For `CN(C)c1ccc(CN(CCCn2ccnc2)Cc2c[nH]cn2)cc1`, in that order: 0.194% and -38.9%.
With `CN(C)C(=O)[C@@H]1C[C@@H]2CCN(Cc3ccc4c(c3)OCO4)C[C@@H]2O1`, the figures for the Percent Effect in assay [1] and in assay [2] were -0.869% and 3.86%, respectively.
As for `Cc1ccc(C)c(OC2CCN(C(=O)c3ccc(C)[nH]c3=O)CC2)c1`, the Percent Effect in assay [1] is -5.01%; in assay [2] it was 16%.
For `CN1CCCC1CNC(=O)CCCOCc1ccccc1` (configuration not stated), the Percent Effect in assay [1] came to 0.589%; in assay [2] it was 23.4%.
For `O=C(C1CC1)N1CCCC1C1CCN(Cc2ccccc2)CC1` (configuration not stated), the Percent Effect in assay [1] was -4.34%; in assay [2], -13.2%.
For `CC(C)Oc1ncnc2c1CCN(C(=O)c1cccn1C)CC2`, in that order: -1.46% and -10.4%.
For `CN(C)C(=O)CN1C[C@@H]2CC[C@H](C1)N(C(=O)CCn1cncn1)C2` the same measures were 1.04% and -6.26%.
For `Cc1noc(C2CCN(C(=O)c3ccc(N(C)C)nc3)CC2)n1`, in that order: -4.17% and -12.5%.
Regarding `CN(Cc1cnn(-c2ccccc2)n1)CC1CCCN1c1cccnn1` (configuration not stated), the Percent Effect in assay [1] was determined as 1.85%; in assay [2] it was 16%.
Regarding `CCn1c(C2CCCN(Cc3nccn3CCOC)C2)nn(C)c1=O` (configuration not stated), the Percent Effect in assay [1] was found to be 4.25%; in assay [2] it was 5.34%.
For `CCOCCn1c(=O)[nH]c2cc(C(=O)N(C)CCc3cn[nH]c3)ccc21` the same measures were 0.279% and -26.7%.
`CC(=O)N1C[C@@H](c2ccsc2)[C@@H]2CN(Cc3cccc(Cl)c3)CC[C@@H]21`: the Percent Effect is -0.368% in assay [1] and -9.53% in assay [2].
For `CCN1CCN(c2ncc(-c3cc(C)no3)c(-c3ccc(C)s3)n2)CC1`, in that order: 2.72% and 2.82%.
For `CNc1nc(CNC(=O)Nc2ccccc2SC)cs1` the same measures were -0.278% and 22.5%.
For `CCOc1ccc(-n2nnc(C(=O)O)c2-c2ccncc2)cc1` the same measures were 3.77% and -21.9%.
Consider `COCCC(=O)N1CCC2(CC1)CC(c1ccccc1)CN(C)C2` (configuration not stated), for which the Percent Effect is -3.3% in assay [1] and 17.5% in assay [2].
For `Cc1cc(C)nc(CCNC(=O)C(c2ccc(F)cc2)N(C)C)n1` (configuration not stated), in that order: -1.5% and -52.8%.
For `Cc1ccc(C(=O)NS(=O)(=O)c2cc(Cl)ccc2Cl)c(=O)[nH]1` the same measures were 0% and -9.88%.
For `CC(C)c1cc(CNC(=O)N2CCC(Cc3cnn(C)c3)C2)on1` (configuration not stated) the same measures were -3.72% and 11%.
For `Cc1ccc(CNCc2nnc3n2CC(C(F)(F)F)CC3)cc1` (configuration not stated), the Percent Effect was -6.08% in assay [1] and -16% in assay [2].
For `CCc1nc(CN(Cc2cccs2)CC2CCCO2)no1` (configuration not stated) the same measures were 2.75% and 15%.
For `c1coc(-c2nnc(CN3CCOC(Cn4cccn4)C3)o2)c1` (configuration not stated), in that order: -4.34% and 3.23%.
Consider `CNS(=O)(=O)c1ccc(C(=O)NC2CCOc3ccccc32)o1` (configuration not stated), for which the results for the Percent Effect in assay [1] and in assay [2] were -4.13% and 5.97%, respectively.
For `Cc1nc(C)n(CC2CCCN(Cc3ccc(C(N)=O)cc3)C2)n1` (configuration not stated) the same measures were -5.85% and 20.8%.
For `O=C(C[C@@H]1COC[C@H]2CN(Cc3ccc(F)cc3)C[C@@H]12)N1CCOCC1` the same measures were 2.03% and -38.2%.
For `CCS(=O)(=O)N1CCC2(CC1)CC(Oc1ccccn1)CO2` (configuration not stated) the same measures were -0.51% and 0.988%.
Take `O=C1[C@H]2CN(Cc3nccs3)C[C@H]2CN1c1ccsc1`: the Percent Effect in assay [1] stood at 5%; in assay [2], 1.38%.
For `O=C(Nc1ccccc1)C1CN(CC2CC2)CC12CCOCC2` (configuration not stated), in that order: 0.903% and -13.2%.
For `CC(O)CN1CCN(C(=O)CN(C)c2cnccn2)CC1` (configuration not stated) the same measures were 4% and -8.23%.
For `Cc1cnc2c(S(=O)(=O)NCC3CCN(C4CC4)C3)cccc2c1` (configuration not stated) the same measures were 3.65% and 25.5%.
On to `Cc1n[nH]c(C)c1C1COCCN1C(=O)c1ccccc1` (configuration not stated), for which the Percent Effect is 2.68% in assay [1] and -26% in assay [2].
As to `CC(C)c1ncc2c(n1)CN(Cc1nc(Cc3ccccc3)no1)CC2`, the values for the Percent Effect in assay [1] and in assay [2] were -4.05% and -0.282%, respectively.
Take `Cc1noc(NC(=O)c2ccc(C)c(F)c2)n1`: the values for the Percent Effect in assay [1] and in assay [2] were -11.1% and -3.27%, respectively.
Take `COc1cccc2cc(CNCc3ccnc(N4CCOCC4)c3)oc12`: the Percent Effect in assay [1] is -2.91%; in assay [2], 26.8%.
For `N#CC1(C(=O)N2CCN(Cc3cscn3)CC2)CCCC1` the same measures were -0.171% and 9.21%.
For `Cc1ccc(S(=O)(=O)N2CCc3nc(C4CCNCC4)ncc3C2)cc1`, the Percent Effect in assay [1] is -1.21%; in assay [2], 8.71%.
Regarding `COCC1COCCC12CCN(CCc1ccccc1)CC2` (configuration not stated), the results for the Percent Effect in assay [1] and in assay [2] were -6.15% and 2.07%, respectively.
Take `Cc1cnn(C2CN(CC(=O)NCc3ccccn3)C2)c1`: the results for the Percent Effect in assay [1] and in assay [2] were 5% and 21.1%, respectively.
`CC(=O)N(Cc1noc(C2CC2)n1)C1CCN(Cc2cccnc2)C1` (configuration not stated): the Percent Effect in assay [1] is -2.42%; in assay [2] it was 12.6%.
For the molecule `CC(C)Cc1cc(NC(=O)c2ccc[nH]2)n(C)n1`, the Percent Effect is -0.121% in assay [1] and 7.24% in assay [2].
For `O=C(CCc1cccnc1)N1CCCC(n2cncn2)C1` (configuration not stated), in that order: -2.66% and 1.94%.
For the molecule `COCCN1CC[C@@H]2O[C@@H](COCC(=O)N3CCCC3)CC[C@@H]21`, the Percent Effect was -4.13% in assay [1] and -8.7% in assay [2].
For the molecule `CC(C)N(C)CCCNC(=O)c1cnc(-c2ccccc2)nc1`, the Percent Effect is 3.09% in assay [1] and -37.7% in assay [2].
For the molecule `CN(CCC(F)(F)F)C(=O)C1CCCN1C(=O)OC(C)(C)C` (configuration not stated), the Percent Effect in assay [1] was 4.8%; in assay [2], -21.4%.
For `CCCn1nc2c(cc1=O)CN(CC(=O)Nc1ccncc1)CC2`, in that order: 2.52% and -19.5%.
For `CN(Cc1ccc(Cl)s1)C1CCCN(c2cccnn2)C1` (configuration not stated) the same measures were 2.31% and -15%.
For `Cn1cccc1C(=O)N1CCC2(CC1)CN(c1ccccn1)CCO2`, in that order: 7.46% and -7.72%.
As to `CCc1ccc(S(=O)(=O)Nc2cn(C)cc(Br)c2=O)cc1`, the figures for the Percent Effect in assay [1] and in assay [2] were -3.18% and -8.3%, respectively.

The values above are taken from ChEMBL document CHEMBL3988442, “University of Dundee, Small-Polar-MMV Screening Library” (2021).
